The values that follow come from the supplement of paper PMC3334620.

Over roughly 33,000 sequences, “E-score (-0.5 to 0.5)” has its median near -0.012; the highest 2% begin near 0.27. This is one part of a sample in which the highest values are shown more often than they occur.

This test addresses T1, Vhr1 (UniProt P40522).
T1 sequence: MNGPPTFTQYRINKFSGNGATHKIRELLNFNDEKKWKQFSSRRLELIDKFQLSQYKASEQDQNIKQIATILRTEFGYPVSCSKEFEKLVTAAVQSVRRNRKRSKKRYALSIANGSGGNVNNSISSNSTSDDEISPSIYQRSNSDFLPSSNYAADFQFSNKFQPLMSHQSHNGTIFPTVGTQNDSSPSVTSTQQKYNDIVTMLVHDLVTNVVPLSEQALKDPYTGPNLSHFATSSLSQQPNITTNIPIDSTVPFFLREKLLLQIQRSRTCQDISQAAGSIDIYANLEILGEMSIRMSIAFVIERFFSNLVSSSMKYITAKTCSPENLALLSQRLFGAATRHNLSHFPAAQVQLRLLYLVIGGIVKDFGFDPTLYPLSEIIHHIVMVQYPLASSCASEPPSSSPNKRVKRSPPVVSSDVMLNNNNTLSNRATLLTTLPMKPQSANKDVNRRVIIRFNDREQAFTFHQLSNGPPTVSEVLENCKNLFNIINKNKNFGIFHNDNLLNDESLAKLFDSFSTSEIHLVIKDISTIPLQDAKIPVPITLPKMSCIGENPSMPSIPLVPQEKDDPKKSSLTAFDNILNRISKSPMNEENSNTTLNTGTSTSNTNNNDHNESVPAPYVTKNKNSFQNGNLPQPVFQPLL
Briefly: PBM E-score (8-mer binding enrichment) (E-score (-0.5 to 0.5)); higher = stronger / more preferred TF binding. Particulars: protein concentration: 200 nM; construct: GST-full length. An outline of the steps:
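Yeast transcription factors, full-length or as DNA-binding domains, were expressed with a GST tag using PURExpress in vitro transcription/translation. At about 100-200 nM they were applied to universal all-10-mer Agilent arrays, double-stranded by primer extension on fresh or once-stripped slides. Fluorescent anti-GST detected bound protein, and masliner normalised the scans. E-scores for ungapped eight-base words, pooled with reverse complements, came from the Universal PBM Analysis Suite.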
For GACTCGCC, the “PBM E-score” value was determined as 0.276. For CAGCTAGA, the “PBM E-score” value turned out to be 0.0392. The result for GAGTCCGA reads 0.308.

Consider CGGTCACA, for which the “PBM E-score” value stood at 0.0193. As for CTCACTGA, the “PBM E-score” value is 0.14.

As for ACAGTACT, the “PBM E-score” value amounted to 0.0536. For the sequence CCACGTCA, the “PBM E-score” value was -0.165.

Regarding ACTATGAC, the “PBM E-score” value came out at 0.286.

On to CCGTTCAG, for which the “PBM E-score” value was determined as -0.184. For GCAGTCAC, the “PBM E-score” value amounted to 0.353. The result for CTGGCTCA reads 0.28. Turning to GGTTTCTA, the “PBM E-score” value was -0.122.

For the sequence AACGAGTT, the “PBM E-score” value turned out to be -0.117. As for CACACCTC, the “PBM E-score” value was determined as 0.285. With ACTCGGAG, the “PBM E-score” value was 0.29. AGTCGCGG: the “PBM E-score” value turned out to be 0.351. Consider AAGTCATC, for which the “PBM E-score” value came out at 0.323. The result for GTCACTCA reads 0.325.

Regarding CTCCCCCC, the “PBM E-score” value was found to be -0.0954.

With ACAGTCAA, the “PBM E-score” value is 0.0811. The result for ATCCACCA reads 0.113.

For AGGAGTGA, the “PBM E-score” value stood at 0.00535. In the case of GGGCTTCA, the “PBM E-score” value was -0.00484.

On to GGTGATTA, for which the “PBM E-score” value is 0.285. Regarding GAAAGTCC, the “PBM E-score” value was -0.317. Next, AATCCACC: 0.154. As for AACTGAGG, the “PBM E-score” value was found to be -0.0666. The result for CAAGTTCC reads -0.216. For the sequence TAAGCCGA, the “PBM E-score” value was found to be -0.13. For AGTGATTC, the “PBM E-score” value was 0.285. Next, GGCTAACA: -0.0545; CTACCTGC: -0.0175; ACACACGG: 0.155. As to ATCAGACC, the “PBM E-score” value worked out at 0.0881. In the case of TCAGTTAA, the “PBM E-score” value is -0.108. Next, AGGTGACG: -0.0476; ACGTGACA: -0.197; CATGCTGA: 0.275.

Consider GCTGAATA, for which the “PBM E-score” value was determined as 0.00091. Next, TACCGCGA: 0.107. Next, TACTCCTA: 0.123. As to GCCCCCCA, the “PBM E-score” value was -0.244. Next, ACCTTCTG: 0.167; CTATTGGA: -0.0419; CATTCCGA: 0.0348. ATGTCTCG: the “PBM E-score” value came to 0.135. AAGTCATT: the “PBM E-score” value was -0.0196. Take CAGTCGGC: the “PBM E-score” value is 0.0497. With ACTCATCT, the “PBM E-score” value was 0.199. The result for ACAAATCG reads 0.0133. The result for CTAGGGGC reads -0.146; that for GCCTTGAC, -0.167; that for CGCAATCC, -0.0979. For CTAGAGGC, the “PBM E-score” value was -0.341. The result for AATTGAGA reads -0.0698. On to AGTACACG, for which the “PBM E-score” value is 0.0779. Consider CCCTATCC, for which the “PBM E-score” value is -0.0379. Next, ATTCTGGG: -0.107; ACACTATC: 0.151; ACGACTCT: 0.261. Take ACCTCACG: the “PBM E-score” value was -0.0286. Take ACGAATCC: the “PBM E-score” value amounted to 0.117. Consider CCCAGCAG, for which the “PBM E-score” value was 0.0474. On to AGTTACTC, for which the “PBM E-score” value came to 0.0219. The result for CACACAGG reads 0.272. The result for CCGCCCGG reads 0.0777; that for CAGGGTCA, 0.00801. GCTTGCAC: the “PBM E-score” value turned out to be -0.0624.

For CCCGCGGC, the “PBM E-score” value was 0.272. With ACCCACAG, the “PBM E-score” value was determined as 0.157. The result for CTACTGAA reads 0.132; that for TTAGTCAA, 0.168. In the case of ATATCTTC, the “PBM E-score” value stood at 0.11. Consider GCCACCCC, for which the “PBM E-score” value turned out to be -0.0413. GCGCGCGC: the “PBM E-score” value amounted to 0.379. On to GTGTGCGA, for which the “PBM E-score” value is 0.0262. GGAGATCC: the “PBM E-score” value was -0.0359.

Take ATTACTGC: the “PBM E-score” value was 0.206. As to AGCGAGTA, the “PBM E-score” value came out at 0.119. Consider CACCGCCC, for which the “PBM E-score” value was 0.293. With CAATCAGC, the “PBM E-score” value is 0.193. Turning to AATGACTA, the “PBM E-score” value was 0.353. ACCGCGGG: the “PBM E-score” value was 0.312. On to AGCGCATA, for which the “PBM E-score” value was -0.0303. Next, GGCTCTAA: -0.0817; GACTATAA: 0.0359.
